From the supplement of paper PMC8728848
The sample as a whole holds a higher share of the strongest signals than the screen did.

Experiments:
Assay in all cases: glycan array binding signal (z-score within array); higher = stronger binding
Details in all cases: glycan notation: IUPAC condensed, linker removed
[1] = biological target: Fuc(a1-2)Gal(b1-3)GlcNAc(b1-2)Man(a1-3)[Fuc(a1-2)Gal(b1-3)GlcNAc(b1-2)Man(a1-6)]Man(b1-4)GlcNAc(b1-4)GlcNAc
Procedure, shortened: (§1)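 Arrays were curated from the Consortium for Functional Glycomics database, 3228 in total, and kept only where the protein sequence was available. Binding is expressed as a within-array Z-score. This score was averaged across arrays of the same protein sequence at different concentrations or buffers and across linkers, and negative values can be read as non-binding.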

[2] = biological target: Fuc(a1-2)Gal(b1-3)[Fuc(a1-4)]GlcNAc(b1-2)Man(a1-3)[Fuc(a1-2)Gal(b1-3)[Fuc(a1-4)]GlcNAc(b1-2)Man(a1-6)]Man(b1-4)GlcNAc(b1-4)GlcNAc
Procedure, shortened: as §1

[3] = biological target: Fuc(a1-2)[Gal(a1-3)]Gal(b1-4)Glc
Procedure, shortened: as §1

[4] = biological target: Fuc(a1-2)[Gal(a1-4)]Gal(b1-4)GlcNAc
Procedure, shortened: as §1

[5] = biological target: Fuc(a1-2)[GalNAc(a1-4)]Gal(b1-4)GlcNAc
Procedure, shortened: as §1

[6] = biological target: Fuc(a1-3)[Gal(b1-4)]GlcNAc(b1-4)Gal(b1-4)[Fuc(a1-3)]GlcNAc
Procedure, shortened: as §1

[7] = biological target: Gal(a1-3)[Gal(a1-4)]Gal(b1-4)GlcNAc
Procedure, shortened: as §1

Gal(b1-2)Gal = biological target: Gal(b1-2)Gal
Procedure, shortened: as §1

[8] = biological target: Gal(b1-4)GlcNAc(b1-2)Man(a1-3)[Gal(b1-4)GlcNAc(b1-2)Man(a1-6)]Man(b1-4)GlcNAc(b1-4)GlcNAc
Procedure, shortened: as §1

[9] = biological target: Gal(b1-4)GlcNAc(b1-3)Gal(b1-4)GlcNAc(b1-3)Gal(b1-4)GlcNAc
Procedure, shortened: as §1

[10] = biological target: Gal(b1-4)GlcNAc(b1-3)[GlcNAc(b1-6)]Gal(b1-4)GlcNAc
Procedure, shortened: as §1

[11] = biological target: Gal3S(b1-3)[Fuc(a1-4)]GlcNAc
Procedure, shortened: as §1

Gal3S6S(b1-4)GlcNAc6S = biological target: Gal3S6S(b1-4)GlcNAc6S
Procedure, shortened: as §1

GalNAc(a1-3)GalNAc = biological target: GalNAc(a1-3)GalNAc
Procedure, shortened: as §1

GalNAc(b1-3)GalNAc = biological target: GalNAc(b1-3)GalNAc
Procedure, shortened: as §1

Glc(a1-6)Glc(a1-6)Glc = biological target: Glc(a1-6)Glc(a1-6)Glc
Procedure, shortened: as §1

Glc(b1-6)Glc = biological target: Glc(b1-6)Glc
Procedure, shortened: as §1

GlcA(b1-6)Gal = biological target: GlcA(b1-6)Gal
Procedure, shortened: as §1

[12] = biological target: GlcNAc(a1-4)Gal(b1-4)GlcNAc(b1-3)Gal(b1-4)GlcNAc(b1-3)Gal(b1-4)GlcNAc
Procedure, shortened: as §1

[13] = biological target: GlcNAc(a1-4)Gal(b1-4)GlcNAc(b1-3)Gal(b1-4)[Fuc(a1-3)]GlcNAc(b1-3)Gal(b1-4)[Fuc(a1-3)]GlcNAc
Procedure, shortened: as §1

[14] = biological target: GlcNAc(a1-6)Gal(b1-4)GlcNAc
Procedure, shortened: as §1

[15] = biological target: GlcNAc(b1-4)[GlcNAc(b1-6)]GalNAc
Procedure, shortened: as §1

Man(a1-6)Man = biological target: Man(a1-6)Man
Procedure, shortened: as §1

[16] = biological target: Neu5Ac(a2-3)Gal(b1-3)GlcNAc(b1-3)Gal(b1-3)GlcNAc
Procedure, shortened: as §1

[17] = biological target: Neu5Ac(a2-3)Gal(b1-3)GlcNAc6S
Procedure, shortened: as §1

[18] = biological target: Neu5Ac(a2-3)Gal(b1-4)[Fuc(a1-3)]GlcNAc(b1-3)Gal(b1-4)GlcNAc
Procedure, shortened: as §1

[19] = biological target: Neu5Ac(a2-3)Gal(b1-4)[Fuc(a1-3)]GlcNAc(b1-6)[Gal(b1-3)]GalNAc
Procedure, shortened: as §1

[20] = biological target: Neu5Ac(a2-3)Gal6S(b1-4)[Fuc(a1-3)]GlcNAc
Procedure, shortened: as §1

Neu5Ac(a2-3)GalNAc = biological target: Neu5Ac(a2-3)GalNAc
Procedure, shortened: as §1

[21] = biological target: Neu5Ac(a2-6)Gal(b1-4)GlcNAc(b1-3)Gal(b1-4)GlcNAc(b1-3)Gal(b1-4)GlcNAc
Procedure, shortened: as §1

Neu5Ac(a2-8)Neu5Ac = biological target: Neu5Ac(a2-8)Neu5Ac
Procedure, shortened: as §1

Neu5Ac(b2-6)GalNAc = biological target: Neu5Ac(b2-6)GalNAc
Procedure, shortened: as §1

B1: MRCL (Homo sapiens), NP_872425.1 (protein)
chain: ATKVHFPFHTCDLRIDGDCFMVSSEADTYYRARMKCQRKGGVLAQIKSQKVQDILAFYLGRLETTNEVTDSDFETRNFWIGLTYKTAKDSFRWATGEHQAFTSFAFGQPDNHGLVWLSAAMGFGNCVELQASAAFNWNNQRCKTRNRYICQFAQEHISRWGPGS
B1 was tested, and the “glycan array binding signal (z-score)” value [1] was 3.42, the “glycan array binding signal (z-score)” value [2] was 0.034 and the “glycan array binding signal (z-score)” value [3] was 2.33. For the same binder, the “glycan array binding signal (z-score)” value [4] was -0.456, the “glycan array binding signal (z-score)” value [5] was 3.1 and the “glycan array binding signal (z-score)” value [6] was -0.365. For the same binder, the “glycan array binding signal (z-score)” value [7] was 0.889, the “glycan array binding signal (z-score)” value (Gal(b1-2)Gal) was -0.726 and the “glycan array binding signal (z-score)” value [8] was -0.358. The “glycan array binding signal (z-score)” value [9] was 4.88, the “glycan array binding signal (z-score)” value [10] was 4.12 and the “glycan array binding signal (z-score)” value [11] was -0.239. For the same binder, the “glycan array binding signal (z-score)” value (Gal3S6S(b1-4)GlcNAc6S) was 0.67, the “glycan array binding signal (z-score)” value (GalNAc(a1-3)GalNAc) was -0.581 and the “glycan array binding signal (z-score)” value (GalNAc(b1-3)GalNAc) was -0.074. The “glycan array binding signal (z-score)” value (Glc(a1-6)Glc(a1-6)Glc) was -0.679, the “glycan array binding signal (z-score)” value (Glc(b1-6)Glc) was -0.712 and the “glycan array binding signal (z-score)” value (GlcA(b1-6)Gal) was 0.237. The “glycan array binding signal (z-score)” value [12] was 1.88, the “glycan array binding signal (z-score)” value [13] was 1.11 and the “glycan array binding signal (z-score)” value [14] was 5.62. The “glycan array binding signal (z-score)” value [15] was -0.523, the “glycan array binding signal (z-score)” value (Man(a1-6)Man) was 0.948 and the “glycan array binding signal (z-score)” value [16] was -0.295. The “glycan array binding signal (z-score)” value [17] was -0.562, the “glycan array binding signal (z-score)” value [18] was -0.637 and the “glycan array binding signal (z-score)” value [19] was -0.645. The “glycan array binding signal (z-score)” value [20] was -0.64, the “glycan array binding signal (z-score)” value (Neu5Ac(a2-3)GalNAc) was -0.424 and the “glycan array binding signal (z-score)” value [21] was -0.367. For the same binder, the “glycan array binding signal (z-score)” value (Neu5Ac(a2-8)Neu5Ac) was -0.294 and the “glycan array binding signal (z-score)” value (Neu5Ac(b2-6)GalNAc) was 5.61.
